# Compound activity (PubChem)
# Hits are enriched below; roughly 12% of the tested compounds scored in any of these assays.
# HP1b chromo inh – HP1-beta chromodomain-methylated histone interaction inhibition; P83916; AlphaScreen HP1-beta / biotin-H3K9me3 peptide binding; Potency, µM (doses to about 114 µM), for the others: at the top dose activity change, negative = inhibition, most hits filed as inhibitors; 390,000 compounds, 0.56% hits; further: nearly all actives have a fitted effect of over 70% in size
# Target sequence (P83916 whole entry, looked up): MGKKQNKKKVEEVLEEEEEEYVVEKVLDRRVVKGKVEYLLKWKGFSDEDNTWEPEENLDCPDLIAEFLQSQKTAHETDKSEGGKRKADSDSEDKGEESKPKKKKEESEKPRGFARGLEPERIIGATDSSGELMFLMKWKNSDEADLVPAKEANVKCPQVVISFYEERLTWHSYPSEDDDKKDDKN
#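 Compound inhibition of the preformed complex between 50 nM HP1-beta and 50 nM biotinylated H3K9me3 peptide was read by AlphaScreen. Buffer was PBS pH 7.4 with 0.01% Tween-20. Incubations ran 30 min at room temperature, with 10 ug/mL donor/acceptor beads.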
# Sfp inh – Sfp phosphopantetheinyl transferase inhibition. Q9F4F7. Biochemical Sfp PPTase activity, qHTS. Potency, µM, for the others: largest response in the series, negative = inhibition, most hits filed as inhibitors. 310,000 compounds, 3.5% hits;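 further: the enzyme is Sfp with the accession as filed and its product quenches rhodamine fluorescence; 0% = enzyme reaction without inhibitor and -100% = no enzyme wells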
#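 Sfp 15 nM + cpd, 15 min RT; start w/ rhodamine-CoA 5 uM, BHQ-2-YbbR 12.5 uM (final); 50 mM Hepes pH 7.6, 10 mM MgCl2, 0.01% NP-40, 0.01% BSA; read 525/598 nm at 0 and 30 min.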
# JMJD2A Tudor inh – blocks the human JMJD2A Tudor domain; AID 504339; Potency, µM (highest dose often 114 µM), without a hit: at the top dose activity change, negative = inhibition, most hits filed as inhibitors; O75164; AlphaScreen JMJD2A-Tudor / H3K4me3 peptide binding; 390,000 compounds, 4.4% hits; further: on the % scale 0 is the no-effect control and ±100 the full control effect; nearly all actives have a fitted effect of over 50% in size
# PLK1 PBD block – PLK1 (human) polo-box domain binding inhibition | P53350 | Plk1 PBD binding of FITC phosphopeptide, fluorescence polarization | Potency, µM, inactives show max response, negative = inhibition, hits mostly inhibitors | 360,000 compounds, 2.8% hits | AID 720504; further: series mostly up to about 57 µM; on the % scale 0 is the no-effect control and ±100 the full control effect; nearly all actives have a fitted effect of over 65% in size
# Target sequence (P53350 whole entry, looked up, the tested form may be a part): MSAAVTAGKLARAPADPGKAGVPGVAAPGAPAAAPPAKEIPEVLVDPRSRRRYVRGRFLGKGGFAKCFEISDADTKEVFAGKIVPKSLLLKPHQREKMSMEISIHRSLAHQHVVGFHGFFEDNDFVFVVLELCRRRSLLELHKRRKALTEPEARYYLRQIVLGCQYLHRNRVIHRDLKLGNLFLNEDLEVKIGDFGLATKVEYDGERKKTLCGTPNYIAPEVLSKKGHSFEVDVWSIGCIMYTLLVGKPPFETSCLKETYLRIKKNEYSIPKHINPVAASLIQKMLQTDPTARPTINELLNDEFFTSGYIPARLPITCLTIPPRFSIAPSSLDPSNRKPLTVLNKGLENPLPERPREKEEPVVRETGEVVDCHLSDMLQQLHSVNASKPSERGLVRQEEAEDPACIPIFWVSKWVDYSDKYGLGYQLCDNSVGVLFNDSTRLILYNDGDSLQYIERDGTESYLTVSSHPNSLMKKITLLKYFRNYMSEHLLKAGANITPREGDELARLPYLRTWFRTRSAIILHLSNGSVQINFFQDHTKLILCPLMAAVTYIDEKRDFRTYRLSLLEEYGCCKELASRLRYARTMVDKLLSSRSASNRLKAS
# BAZ2B block – blocks human BAZ2B; 360,000 compounds, 4.4% hits; Potency, µM (series often up to 114 µM), for inactives: at the highest dose activity change, negative = inhibition, hits mostly inhibitors; Q9UIF8; AlphaScreen BAZ2B-H3K14Ac peptide displacement; further: on the % scale 0 is the no-effect control and ±100 the full control effect; nearly all actives have a fitted effect of over 60% in size
#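 AlphaScreen displacement: compounds (up to 110uM) incubated 30 min at room temperature with a preformed 50 nM BAZ2B/50 nM biotinylated H3K14Ac peptide complex in PBS pH 7.4 with Tween-20. Donor and acceptor beads at 10 ug/mL final added, 20 min light-protected before reading.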
# G9a block – blocks human histone lysine methyltransferase G9a; AID 504332; Potency, µM (titrated, usually from 102 µM), without a hit: at the top dose activity, negative = inhibition, hits mostly inhibitors; 350,000 compounds, 8.8% hits; Q96KQ7; G9a H3K9 monomethylation, AlphaScreen, 2 h; further: on the % scale 0 is the no-effect control and ±100 the full control effect; nearly all actives have a fitted effect of over 75% in size
#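 Chemiluminescent proximity detection of H3K9 monomethylation, read after 10 min bead incubation in the dark. Reaction: 20 nM G9a, 500 nM biotin-H3K9 peptide, 20 uM SAM cofactor, 2 h, room temperature, following 15 min enzyme-compound preincubation.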
# * = called active by the depositor; u = inconclusive; x = no result shown; [ ] = dose if it differs, or a comment. The call rests on the fitted dose curve; in most records, active means well fitted curve in the direction sought with a large enough effect; inconclusive means small, poorly fitted or top-dose-only effect, or another doubt; inactive means no such curve, though single readings can be large; an effect the other way counts as inactive or inconclusive. Potency means the concentration at half of the fitted maximal effect.
SMILES,HP1b chromo inh,Sfp inh,JMJD2A Tudor inh,PLK1 PBD block,BAZ2B block,G9a block
CC(C)(C)c1c(Cl)c(O)c(-c2ccccc2)c(=O)n1-c1ccccc1,u,-6.3%,50.1µM*,-21.0%,17.8µM*,x
CCCCCN(CCCCC)C(=O)[C@H](CCC(=O)O)NC(=O)c1ccc(Cl)c(Cl)c1,x,u,x,x,x,31.8%[21.5 µM]
CCOC(=O)c1cnc2oc3ccccc3n2c1=O,-17.4%,9.5%,-15.9%,-16.4%,17.9%,x
CCOc1cc(/C=C(\C#N)C(=O)Nc2ccccc2C(=O)O)ccc1OC(=O)c1ccc(C)cc1,13.9%,-12.1%,50.1µM*,18.9µM*,2.1%,x
O=C(NCCCn1ccnc1)C(=O)NCC(c1cccnc1)N1CCN(c2ccc(F)cc2)CC1 (stereo not given),28.5%,-25.5%,-34.0%,-2.6%,50.1µM*,50.1µM*
COc1ccccc1C(=O)NC(=S)Nc1cccc2cc(O)ccc12,-4.1%,x,u,-19.5%,x,x
O=C(Nc1ccc(S(=O)(=O)NCc2ccco2)cc1)C1CCCCC1,15.8%,-19.4%,-17.5%,-10.5%,-35.4%,44.7µM*
COc1ccc(S(=O)(=O)N(C)C(C)CCc2ccco2)cc1 (stereo not given),12.2%,-17.9%,-9.3%,-10.6%,-27.2%,79.4µM*
COc1ccc(NS(=O)(=O)c2cc(NC(=O)c3cc(F)c(F)c(F)c3F)ccc2N2CCCC2)cc1,53.9%,-1.1%,-18.5%,-6.9%,-18.2%,x
CCCCSCCCNC(=O)c1cn(C)c2ccc(S(=O)(=O)N3CCCCCC3)cc2c1=O,7.0%,x,-15.3%,x,x,-6.3%[59 µM]
CCN1CCN(c2ncc3c(n2)CCN(Cc2ccc(Br)s2)C3)CC1,38.4%,x,-21.9%,x,-29.7%,2.7%[12.7 µM]
CN1C=CC=C/C1=C1/SC(=S)N(Cc2ccccc2)C1=O,u,u,u,-9.9%,39.8µM*,u
O=c1cc(-c2ccccc2)[nH]n1-c1ccccc1,-5.6%,x,u,5.7%,x,x
CC1Cc2ccccc2N1C(=S)NC(=O)c1ccco1 (stereo not given),u,39.8µM*,-35.4%,-16.9%,x,39.8µM*
COc1ccc(N2CC(C(=O)Nc3ccccc3-c3nc(-c4ccc(C)cc4)no3)CC2=O)cc1 (stereo not given),3.9%,x,-22.2%,x,7.6%,4.7%[59 µM]
Cn1c(=S)[nH]c2cc(C(=O)N3CCN(C(=O)c4ccccc4)CC3)ccc2c1=O,46.8%,x,79.4µM*,x,x,x
Cc1ccc(C2NC(c3ccc4c(c3)OCO4)=CC(c3cc(Br)ccc3O)N2)cc1 (stereo not given),11.2%[57 µM],x,-22.3%[57.1 µM],x,x,x
CCOCCCn1c(=N)c(S(=O)(=O)c2ccc(C)cc2)cc2c(=O)n3cc(C)ccc3nc21,-16.3%,-7.5%,-22.6%,-13.2%,23.4%,-2.0%
COC(=O)c1ccccc1NC(=O)CSc1nc2ccccc2nc1Cc1ccccc1OC,36.7%[57 µM],x,-1.9%,x,0.5%,4.0%[59 µM]
COc1ccc(OC)c(-n2c(=O)c3ccccc3c3ccccc3c2=O)c1,23.3%,6.9%,u,u,u,10µM*
CC(C)c1cccc2nc3c(c([Si](C)(C)C(C)(C)C)c12)Cn1c-3cccc1=O,x,79.4µM*,x,x,x,x
Fc1ccc(CSc2nnc(-c3cnccn3)n2Cc2ccco2)cc1,6.0%,-16.4%,-29.3%,-3.7%,-32.9%,-27.4%[12.7 µM]
Cc1ccccc1CCNC(=O)c1ccc2c(c1)c(C)c(C)n2Cc1ccccc1,35.9%,x,-29.2%,x,-28.1%,-32.1%[59 µM]
N#C/C(=C\c1ccccc1[N+](=O)[O-])c1nc(C2CC2)cs1,u,-11.7%,31.6µM*,-8.4%,28.2µM*,20µM*
COc1ccc(N2CCN(C(=O)c3cccc(NS(=O)(=O)c4cccc(F)c4)c3)CC2)cc1,11.5%,19.4%,-30.3%,2.6%,39.8µM*,x
SMILES,HP1b chromo inh,Sfp inh,JMJD2A Tudor inh,PLK1 PBD block,BAZ2B block,G9a block
Cc1ccc2c(c1)c1nnc(SCC(=O)Nc3cccc(Cl)c3C)nc1n2CC(=O)O,-16.8%,-22.1%,u,-7.8%,50.1µM*,u
Cc1nnc2n(-c3ccccc3)c(=O)c3ccccc3n12,-13.3%,x,-20.9%,-14.4%,x,x
NC(=O)c1ccc(Nc2ccc([N+](=O)[O-])cc2[N+](=O)[O-])cc1,-7.1%,6.8%,-23.2%,-10.8%,-27.5%,u
COc1ccc(C2Nc3ccccc3C(=O)N2CCO)cc1COc1ccc(NC(C)=O)cc1 (stereo not given),x,x,79.4µM*,x,x,x
Cc1cc(-c2nnc(SCC(=O)Nc3ccccc3C(F)(F)F)n2N)n[nH]1,21.6%,10.9%,u,5.97µM*,-11.7%,-4.7%
Fc1ccc(-c2noc3ncnc(Nc4ccc(F)cc4F)c23)cc1,95.6%,x,7.7%,x,29.4%,15.7%[59 µM]
O=C(COC(=O)/C=C/c1cccc(Br)c1)NCCc1ccccc1,25.4%,x,-2.1%,1.5%,-3.7%,0.5%
COc1ccc(C(=O)Nc2ccc(S(=O)(=O)NCc3ccco3)cc2)cc1OC,-0.4%,-6.7%,u,-7.1%,-1.0%,39.8µM*
O=C(Nc1cccnc1)c1cc2c(ccc3ccccc32)o1,10.7%,-10.7%,56.2µM*,-4.2%,79.4µM*,u
Cc1csc(NC(=O)C2CCCC2)n1,48.2%,79.4µM*,-16.2%,-5.1%,0.5%,39.8µM*
Cc1cc(C)cc(C(=O)NC(CC(N)=O)c2ccc(N3CCC(Cc4ccccc4)CC3)c([N+](=O)[O-])c2)c1 (stereo not given),19.8%,1.8%,-20.3%,0.1%,u,50.1µM*
Cc1ccc(NC(=O)C2CCN(c3nc4ccccc4nc3C(F)(F)F)CC2)cc1C,-6.8%,x,-15.9%,x,4.5%,11.6%[59 µM]
O=C(CSc1ccc(Br)cc1)NCC1CCCO1 (stereo not given),24.9%,10.0%,5.4%,-7.3%,-19.9%,39.8µM*
CCOCCCNC(=O)C1(O)c2ccccc2NC(=O)N1c1ccc(Cl)cc1 (stereo not given),26.2%,2.3%,-13.9%,-5.5%,-4.2%,5.8%
O=C(NC1CCCC1)c1ncn[nH]1,44.8%,-6.5%,31.6µM*,-5.3%,44.7µM*,20.1%[59 µM]
CC1CCCN(C(=S)Nc2ccc(F)cc2)C1 (stereo not given),20.0%,7.9%,-11.0%,-18.2%,-26.9%,-19.9%
COc1ccc2c(c1)c(=O)c(S(=O)(=O)c1ccccc1)cn2CC(=O)Nc1ccc(C)c(Cl)c1,19.3%,x,-18.9%,x,-21.1%,-7.7%[59 µM]
CCN(CC)c1ccc(CNS(=O)(=O)c2cc3c(cc2C)NC(=O)CO3)cc1,7.5%[57 µM],x,u,x,-35.7%,14.1µM*
O=C(Nc1nc2ccc(F)cc2s1)c1ccccn1,60.6%,10.2%,-12.5%,0.7%,39.8µM*,-3.2%
COc1ccc(/C=C/C(=O)NCCN2CCOCC2)cc1OC,22.3%,12.5%,u,16.8µM*,-30.5%,u
